BAZ2B block: BAZ2B (human) inhibition; AlphaScreen BAZ2B-H3K14Ac peptide displacement; 4.4% of 360,000 active; Potency, µM (top dose mostly 114 µM), hits mostly inhibitors; Q9UIF8; also: nearly all actives have a fitted effect of over 60% in size
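BAZ2B 50 nM plus b-H3(5-23)K14Ac 50 nM, PBS pH 7.4/0.01% Tween-20, 30 min RT; compound added (max 110 uM), 30 min RT; streptavidin donor/Ni-chelate acceptor beads 10 ug/mL final, 20 min dark; AlphaScreen read.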
JMJD2A Tudor inh: blocks the human JMJD2A Tudor domain; O75164; 4.4% of 390,000 active; AID 504339; Potency, µM (titrated, usually from 114 µM), usual class: inhibitors; AlphaScreen JMJD2A-Tudor / H3K4me3 peptide binding; also: nearly all actives have a fitted effect of over 50% in size
Target sequence (O75164 whole entry, looked up, the tested form may be a part): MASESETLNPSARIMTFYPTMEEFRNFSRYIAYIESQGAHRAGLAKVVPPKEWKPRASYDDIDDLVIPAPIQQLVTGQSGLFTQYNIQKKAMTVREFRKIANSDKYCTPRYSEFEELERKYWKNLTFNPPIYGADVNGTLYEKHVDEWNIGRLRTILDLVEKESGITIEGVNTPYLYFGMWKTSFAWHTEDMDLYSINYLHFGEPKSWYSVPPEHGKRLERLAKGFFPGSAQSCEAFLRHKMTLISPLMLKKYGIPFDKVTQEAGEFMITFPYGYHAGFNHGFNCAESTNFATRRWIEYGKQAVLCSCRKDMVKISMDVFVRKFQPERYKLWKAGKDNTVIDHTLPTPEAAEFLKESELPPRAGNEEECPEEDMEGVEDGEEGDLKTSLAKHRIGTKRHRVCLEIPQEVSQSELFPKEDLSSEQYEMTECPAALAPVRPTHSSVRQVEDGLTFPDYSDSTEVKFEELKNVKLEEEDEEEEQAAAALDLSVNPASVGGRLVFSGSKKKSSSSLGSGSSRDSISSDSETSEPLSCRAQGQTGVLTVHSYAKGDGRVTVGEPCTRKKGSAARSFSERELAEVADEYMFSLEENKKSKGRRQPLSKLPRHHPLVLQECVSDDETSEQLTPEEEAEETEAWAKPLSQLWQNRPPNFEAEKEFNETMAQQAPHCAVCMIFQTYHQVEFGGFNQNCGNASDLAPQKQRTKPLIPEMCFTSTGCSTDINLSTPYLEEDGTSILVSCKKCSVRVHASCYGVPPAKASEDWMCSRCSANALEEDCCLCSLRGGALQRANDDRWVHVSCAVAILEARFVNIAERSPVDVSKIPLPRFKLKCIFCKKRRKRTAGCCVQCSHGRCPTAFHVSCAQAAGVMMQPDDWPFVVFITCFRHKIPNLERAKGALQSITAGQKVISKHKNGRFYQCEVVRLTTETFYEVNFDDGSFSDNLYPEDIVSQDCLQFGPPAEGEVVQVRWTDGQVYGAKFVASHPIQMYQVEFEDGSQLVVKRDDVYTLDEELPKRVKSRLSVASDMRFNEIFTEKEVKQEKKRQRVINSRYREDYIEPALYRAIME
HP1b chromo inh: HP1-beta chromodomain-methylated histone interaction inhibition. Potency, µM (titrated, usually from 114 µM), hits mostly inhibitors. 0.56% of 390,000 active. AID 540317. AlphaScreen HP1-beta / biotin-H3K9me3 peptide binding. P83916; also: nearly all actives have a fitted effect of over 70% in size
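HP1-beta protein (50 nM final) preincubated 30 min at room temperature with biotinylated H3(1-18)K9me3 peptide (50 nM) in PBS pH 7.4, 0.01% Tween-20, then compound added for 30 min. AlphaScreen streptavidin donor/nickel chelate acceptor beads (10 ug/mL final), 30 min dark, luminescence read.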
PI5P4K alpha inh: PI5P4K alpha (human) kinase inhibition; P48426; PI5P4Kalpha enzyme, ADP-Glo luminescence, 60 min; stronger effect = lower value; max response, %; 1.2% of 330,000 active; active = max response of -50% or lower; inconclusive = between -30% and -50%; inactive = -30% or higher; also: value at the top dose of about 77 µM
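Single end-point luminescence (ADP-Glo) quantified ADP from PI5P4Kalpha turnover; ATP 5 microM final, 1 h at RT, 0.1% CHAPS and 0.28 mM EGTA in HEPES pH 7.4.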
G9a inh: inhibitors of human histone lysine methyltransferase G9a | 8.8% of 350,000 active | Q96KQ7 | AID 504332 | G9a H3K9 monomethylation, AlphaScreen, 2 h | Potency, µM (highest dose often 102 µM), actives largely listed as inhibitors; also: nearly all actives have a fitted effect of over 75% in size
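Quantitative HTS format: methyltransferase activity on a biotin-tagged H3K9 peptide is measured by AlphaScreen, using a rabbit anti-monomethyl-H3K9 antibody with streptavidin donor and anti-IgG acceptor beads. Final levels are 20 nM enzyme, 500 nM peptide, 20 uM SAM; 2 h RT.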
PLK1 PBD inh: blocks phosphopeptide binding to human PLK1 polo-box domain; P53350; Plk1 PBD binding of FITC phosphopeptide, fluorescence polarization; Potency, µM, actives largely listed as inhibitors; 2.8% of 360,000 active; also: series mostly up to about 57 µM; nearly all actives have a fitted effect of over 65% in size
Hits are given with their value; 0 = inactive; ? = inconclusive; - = no result given; [ ] = dose if it differs, or a comment. An excerpt weighted towards active compounds, which were near 12% of everything screened. Unless noted, calls follow the shape of the dose curve; as a rule, active = well fitted curve in the direction sought with a large enough effect; inconclusive = small, poorly fitted or top-dose-only effect, or another doubt; inactive = no such curve, though single readings can be large; an effect the other way counts as inactive or inconclusive.

SMILES | BAZ2B block | JMJD2A Tudor inh | HP1b chromo inh | PI5P4K alpha inh | G9a inh | PLK1 PBD inh
CCC(CC)C(=O)N1CCc2cc(OC)c(OC)cc2C1COc1ccc(C(=O)OC)cc1 (centres undefined) | 0 | 0 | 0 | - | 0 | -
CCOC(=O)C1=C(C)NC(=O)NC1c1ccc([N+](=O)[O-])o1 (centres undefined) | 0 | 0 | 0 | 0 | 0 | 0
Cc1ccc(C2=NC3(CCCCC3)NC2=S)cc1 | 0 | 0 | 0 | 0 | 0 | 0
CC1=NN(c2ccccc2)C(=O)/C1=C/c1cccc(C)c1 | ? | 0 | 0 | 0 | 50µM | 2.1µM
Cc1cc(O)c(/C=N/Nc2cccc(Cl)c2)c(=O)o1 | 0 | 0[11.4 µM] | 0 | 0 | 2.2µM | 0
O=[N+]([O-])c1ccc(N2CCCCCC2)c([N+](=O)[O-])c1 | ? | ? | ? | 0 | ? | 0
CCOc1ccc(NC2CCCCC2NS(=O)(=O)c2ccccc2)cc1 (centres undefined) | 45µM | 56µM | ? | 0 | ? | 0
O=C(O)c1ccccc1-c1ccc(/C=C2\SC(=O)N(c3ccccc3)C2=O)o1 | ? | 0 | 0 | 0 | 7.1µM | 0
O=C(Cn1ncc2c(Cl)cccc21)NCc1cccc(Cl)c1 | 0 | 0 | 0 | - | 0 | -
CCCc1nc2ccccc2n1CC(O)COc1ccc(C(=O)OC)cc1 (centres undefined) | 0 | 0 | 0 | - | 0 | -
CC1CCN(S(=O)(=O)c2ccc3c(c2)N(CC(=O)NC(C)C)C(=O)CO3)CC1 | 0 | 0 | 0 | - | 0 | -
CN1C(=O)/C(=C2\SC(=S)N(CC3CCCO3)C2=O)c2ccccc21 (centres undefined) | 0 | - | - | - | ? | -
Cc1ccc(N2C(=O)CSC23C(=O)N(CC(=O)NCCc2ccccc2)c2ccccc23)cc1C (centres undefined) | 0 | 0 | 0 | - | 0 | -
COc1cc(NS(=O)(=O)c2ccc([N+](=O)[O-])cc2)c2ncccc2c1 | - | 56µM | - | - | - | -
C[C@@H](CN1C2=NC[C@H](C)N2C[C@H]1Cc1ccc(O)cc1)NC(=O)CCC1CCCCC1 | 0 | 0 | 0 | 0 | 0[12.7 µM] | 0
CC(NC(=O)C1CCN(C(=O)N2CCOc3ccc(Cl)cc32)CC1)c1ccccc1 (centres undefined) | 0 | ? | 0 | - | ? | -
CC(C)(C)CN1CCNC(=O)C1CC(=O)N1CCN(c2ccccc2)CC1 (centres undefined) | 0 | 0 | 0 | 0 | 56µM | 0
O=C(CCl)Nc1cccc(S(=O)(=O)NC2=NCCCCC2)c1 | - | 0 | 0 | 0 | - | 0
CN1C(=O)/C(=N/OC(=O)c2ccccc2)c2ccccc21 | 0 | 0 | 0 | 0 | ? | 11.9µM
Cn1nnc(NC(=S)NC(=O)c2cc(Cl)ccc2Cl)n1 | ? | 0 | 0 | 0 | 3.55µM | 0
Cc1nc(-c2coc3cc(C)c(N=O)c(O)c3/c2=N\N)cs1 | ? | 0 | 0 | 0 | 50µM | 0
Cc1ccc(C2CC(=O)Oc3ccc(O)cc32)cc1 (centres undefined) | - | - | - | - | 11µM | -
CCOC(=O)N1CCN([N+]([O-])=NOc2cc(O/N=[N+](\[O-])N(CC)CC)c([N+](=O)[O-])cc2[N+](=O)[O-])CC1 | - | 0 | 0 | - | - | -
Cc1c(C)n(C)c2ccc(C(=O)N3CCN(c4ccccn4)CC3)cc12 | ? | ? | 0 | 0 | ? | 0
CCSc1ccccc1C(=O)Nc1ccc(S(=O)(=O)NC(C)=O)cc1 | 0 | 50µM | 0 | 0 | - | 0
SMILES | BAZ2B block | JMJD2A Tudor inh | HP1b chromo inh | PI5P4K alpha inh | G9a inh | PLK1 PBD inh
Cc1ccc(CN2CCNC(=O)C2CC(=O)N(C)C2CCOCC2)cc1 (centres undefined) | 0 | 0 | 0 | 0 | 50µM | 0
Cn1c(-c2ccc(F)cc2)cnc1SCC(=O)N1CCCc2ccccc21 | 31.6µM | 0 | ? | 0 | 44.7µM | ?
CC(C)N1CCC2(CC1)C(C#N)=C(N)NC(S)=C2C#N | 0 | - | - | - | 1.6µM | -
CC1Sc2ccc(C(=O)Nc3ccc(S(=O)(=O)N(C)C)cc3)cc2NC1=O (centres undefined) | 0 | 0 | 0 | 0 | 32µM | 0
CCn1c2ccccc2c2cc(NC(=O)c3ccc(=O)oc3)ccc21 | ? | 0 | 0 | 0 | 45µM | ?
Clc1nc(NCc2cccs2)c2[nH]cnc2n1 | - | 0 | 0 | - | - | -
C/C(=N\Nc1cccc(C(=O)O)c1)c1ccc(Cl)s1 | ? | ? | 0 | 0 | 22µM | ?
S=c1[nH]c2ccc(Cl)cc2s1 | 0 | ? | 0 | -75.1 | 1.12µM | ?
c1ccc(N2CCN(Cc3ccsc3)CC2)nc1 | 79µM | 3.2µM | ? | 0 | 14µM | 0
Cn1cc(C(=O)N/N=C/C2=C(N3CCOCC3)C(=C\c3ccccc3)/CC2)ccc1=O | 0 | 0 | 0 | 0 | 0 | 0
CC(=O)Nc1ccc(S(=O)(=O)N(Cc2ccco2)Cc2cc3ccccc3[nH]c2=O)cc1 | 0 | 0 | 0 | 0 | 35µM | 0
O=C1N=C(N2CCN(c3ccccc3)CC2)S/C1=C\c1ccco1 | 50.1µM | ? | 0 | ? | 39.8µM | 0
CCOc1cc(C#N)c(-n2nnc3c(sc4nc(C)cc(C)c43)c2=O)cc1OCC | 0 | 0 | 0 | - | 16µM | -
CC(=O)N1CCN(C(=S)NC(=O)c2ccc(S(=O)(=O)N3CCOCC3)cc2)CC1 | 50.1µM | 50.1µM | 0 | 0 | ? | 0
C=C(c1ccccc1Cl)[n+]1ccccc1 | 0 | 0 | 0 | 0 | 0 | 0
Cc1ccc(C2CC(=O)Oc3cc(C)c(Cl)c(C)c32)cc1 (centres undefined) | - | - | - | - | 0 | -
Cc1ccccc1OCC(=O)N/N=C/c1ccccn1 | 0 | 0 | 0 | 0 | 0 | 29.9µM
O=C(NCC1COc2ccccc2O1)c1cc(S(=O)(=O)N2CCOCC2)ccc1F (centres undefined) | 0 | 0 | 0 | 0 | 22.4µM | 0
CN(Cc1n[nH]c(=S)n1C)S(=O)(=O)c1ccccc1 | 0 | 5.6µM | 0 | - | - | 0
COc1ccc(NS(=O)(=O)c2cc(NC(=O)c3cc(F)c(F)c(F)c3F)ccc2N2CCCC2)cc1 | 0 | 0 | 0 | 0 | - | 0
COc1ccccc1NC(=O)C(C/C=C(/C)Cl)C(C)=O (centres undefined) | 0 | 0[11.4 µM] | 0 | 0 | 0 | 30µM
COc1cccc(C(=O)c2sc(Nc3ccc(F)c(Cl)c3)nc2N)c1 | 0 | 0 | 0 | - | 0 | -
O=C(CCCCCn1c(SCc2ccncc2)nc2ccccc2c1=O)NCc1ccco1 | 50.1µM | 25.1µM | 0 | - | ? | 0
Cc1ccc(S(=O)(=O)N2CCN(CC(=O)NCC3(N4CCOCC4)CCCCC3)CC2)cc1 | 0 | 0 | 0 | 0 | 45µM | 0
COc1cccc(NC(=O)Nc2nc(-c3ccc(OC)c(OC)c3)cs2)c1 | ? | ? | ? | 0 | ? | 0
SMILES | BAZ2B block | JMJD2A Tudor inh | HP1b chromo inh | PI5P4K alpha inh | G9a inh | PLK1 PBD inh
Cc1ccc2c(c1)C(=O)N1c3cc(C)c(C)cc3NC(=O)C1C(=O)N2 (centres undefined) | - | - | - | 0 | - | 0
COc1cc(C(=O)N=c2sccn2C)c([N+](=O)[O-])cc1OC | 0 | 0 | 0 | 0 | 0 | 0
COc1ccc(/C=C/C(=O)NC(=S)Nc2ccc(S(=O)(=O)Nc3ccc(OC)nn3)cc2)cc1 | 0 | 0 | 0 | ? | ? | 0
CC(=O)Nc1c(-c2cc(=O)oc3cc(C)ccc23)oc2ccccc12 | 0 | 0 | 0 | 0 | 0 | 0
Cc1ccc(COC(=O)c2ccc(-c3nnn(Cc4ccc(C)cc4)n3)cc2)cc1 | 0 | 0 | 0 | - | 0 | -
Cc1ccccc1NC(=O)Cc1nc(COC(=O)c2ccc(S(C)(=O)=O)c([N+](=O)[O-])c2)cs1 | 0 | 0 | 0 | 0 | 0[2.33 µM] | ?

High-throughput results as filed in PubChem.
